# Source: PubChem BioAssay
# TRHR PAM = allosteric enhancers of human TRH receptor. P34981. TRHR cells, fluo-8 calcium fluorescence, EC20 TRH enhancement. enhancement, % at 2 µM. hit rate 0.66% among 360,000. AID 493056; in the data active means enhancement above about 30%
#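 Enhancer read-out: after compound pinning and an initial kinetic agonist-mode read, an EC20 of TRH (10 nM final) was injected and fluo-8 calcium signal (Ex 480/Em 530) followed at 1 s/cycle for 100 cycles in TRHR-expressing cells.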
# LDHA inh = inhibitors of human lactate dehydrogenase A | P00338 | purified LDHA, NADH/diaphorase-resazurin fluorescence; hits give low values | activity change, % (values are at about 110 or 230 µM) | hit rate 0.15% among 480,000 | AID 1347041; in the data active means activity change below about -30%
#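 LDH5 2 nM; NADH 0.06 mM, pyruvate 0.2 mM; 200 mM Tris pH 7.4, EDTA, Tween-20; 5 min RT. Detection: diaphorase 0.133 mg/mL + resazurin 37 µM, fluorescence ex540/em590 at 0 and 20 min; normalized to enzyme-free and DMSO wells.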
# D1 antag = antagonists of human D1 dopamine receptor | P21728 | HEK293 TREx D1 cells, calcium flux, dopamine EC80; hits give low values | activity change, negative = inhibition, % at 10 µM | hit rate 3.2% among 360,000 | AID 504652; in the data active means activity change below about -30%
# Target sequence (P21728 whole entry, looked up): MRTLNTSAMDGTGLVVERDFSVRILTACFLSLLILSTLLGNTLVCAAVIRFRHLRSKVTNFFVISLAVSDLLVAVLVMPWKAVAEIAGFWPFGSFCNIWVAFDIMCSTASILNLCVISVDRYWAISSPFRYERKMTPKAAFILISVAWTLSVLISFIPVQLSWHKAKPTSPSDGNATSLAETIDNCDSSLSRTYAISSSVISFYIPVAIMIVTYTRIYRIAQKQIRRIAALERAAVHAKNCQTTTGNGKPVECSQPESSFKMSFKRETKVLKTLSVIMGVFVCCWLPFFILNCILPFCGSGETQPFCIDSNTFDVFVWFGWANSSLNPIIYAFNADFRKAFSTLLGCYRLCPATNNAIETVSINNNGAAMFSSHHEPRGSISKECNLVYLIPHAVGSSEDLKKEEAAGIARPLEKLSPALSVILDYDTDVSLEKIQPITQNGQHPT
#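 Tetracycline-induced HEK293 Trex D1 cells, force-coupled to calcium, dye-loaded; compounds added and read 180 s, then EC80 dopamine added and calcium flux tracked kinetically another 180 s.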
# D1 potentiator = enhances dopamine response at the human D1 receptor; P21728; HEK293 TREx D1 cells, calcium flux, dopamine EC20 potentiation; potentiation, % at 10 µM; hit rate 0.036% among 360,000; in the data active means potentiation above about 30%
# D1 agonist = agonists of human D1 dopamine receptor; activation, % at 2 µM; hit rate 1% among 360,000; P21728; HEK293 T-REx D1 cells, calcium flux, agonist mode
#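 Tetracycline-induced HEK293 TREx D1 cells, force-coupled to calcium signalling, were dye-loaded with a no-wash calcium kit. Compound was pin-added after a 10 s baseline. Fluorescence was read kinetically at 1 cycle/s for 180 s, with calcium rises flagged as agonism.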
# TRHR ag = TRH receptor (human) agonism | TRHR cells, calcium flux fluo-8, FDSS agonist mode | activation, % at 2 µM | hit rate 0.18% among 360,000
#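 Steps: seed TRHR cells overnight; add fluo-8 no-wash Ca dye, RT 30 min–1.5 h; record 10 s baseline; pin-transfer compounds; monitor fluorescence 1 cycle/s for the agonist window. Calcium increases flag candidate agonists.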
# A number is an active result; i = inactive; nt = no result shown; ! = not active in a repeat. This is a sample that favours compounds with a hit; in the whole collection about 3.6% have one here. Unless noted, no stated cut-off is given here; in the data, active means activation above about 30%; inactive means the rest.
SMILES,TRHR PAM,LDHA inh,D1 antag,D1 potentiator,D1 agonist,TRHR ag
O=C(/C(=C/c1ccccc1F)c1nc2ccccc2o1)c1ccccc1,nt,i,nt,nt,nt,nt
Cn1cc(S(=O)(=O)N2CCCC(C(=O)Nc3nn(Cc4ccc(F)cc4)cc3Cl)C2)cn1 (stereo not drawn),nt,i,nt,nt,nt,nt
CCc1ccc(OCCOCC(O)CN2CCN(Cc3ccc(Cl)cc3)CC2)cc1 (stereo not drawn),i,i,-36,i,40,i
O=C(CCCn1c(=O)[nH]c2cc(Cl)ccc2c1=O)NCCCN1CCN(c2ccc(F)cc2)CC1,i,i,-65.6,i,i,i
CCCC(=O)c1ccc(N2CCN(C(=O)c3cccs3)CC2)c(F)c1,i,i,i,i,i,i
CCCN(CCC)C(=O)CSc1nc2ccccc2c(=O)n1-c1ccccc1,nt,i,nt,nt,nt,nt
N#C/C(=C\c1ccc2c3c(cccc13)CC2)c1nc2ccccc2[nH]1,nt,i,nt,nt,nt,nt
CCc1ccc2occ(CC(=O)Nc3ccccc3C(F)(F)F)c2c1,i,i,i,i,i,i
CCCCc1c(C)[nH]n(-c2nc(C)c(C(=O)Nc3ccc(C)cc3)s2)c1=O,nt,i,nt,nt,nt,nt
CC1CCc2c(sc(NC(=O)c3cccs3)c2C(=O)O)C1 (stereo not drawn),i,-40,i,i,i,i
Cc1cccc(/C=C2\Cc3ccccc3C2=O)c1,nt,i,nt,nt,nt,nt
COc1cc(C(=O)N2N=C(C)CC2(O)C(F)(F)F)cc(OC)c1OC (stereo not drawn),nt,i,nt,nt,nt,nt
CCOCCOC(=O)C(C)Oc1ccc2c(=O)c(Oc3cccc(C)c3)c(C(F)(F)F)oc2c1 (stereo not drawn),nt,i,nt,nt,nt,nt
Cn1ncc(Cl)c1C(=O)N1CCN(c2ccc(Cl)c(Cl)c2)CC1,i,i,i,i,i,i
CCOC(=O)C1=C(C)n2c(s/c(=C/c3cccc([N+](=O)[O-])c3)c2=O)=NC1c1ccc(O)c(OC)c1 (stereo not drawn),i,i,-90.4,i,i,i
CCOC(=O)CN(C(=O)CSc1nnc(COc2ccc(OC)cc2)n1C)c1ccccc1,i,i,-46,i,i,i
CCCCn1c(SCC(=O)O)nc2c1c(=O)[nH]c(=O)n2C,nt,i,nt,nt,nt,nt
CCOC(=O)c1oc2ccc(S(=O)(=O)n3nc(-c4ccc(C)cc4)cc3N)cc2c1C,42!,i,i,i,i,i
Cc1ccc2oc(=O)cc(CN3CCN(c4ccc(F)cc4)CC3)c2c1,nt,i,nt,nt,nt,nt
CCNc1ccc(S(=O)(=O)N(C)C)cc1[N+](=O)[O-],i,-37.1,i,i,i,i
CCN(CC)CCCN1C(=O)C(=O)/C(=C(/O)c2ccc(OC)cc2)C1c1ccco1 (stereo not drawn),nt,i,nt,nt,nt,nt
COc1ccc(-n2nnnc2SCC(=O)Nc2cc(C)nn2-c2ccccc2C)cc1,nt,i,nt,nt,nt,nt
CCOc1ccc(S(=O)(=O)Nc2ccc(C(=O)N3CCCC3)cc2)cc1,i,i,i,i,i,i
CCOc1cc(/C=N/NC(=O)c2ccncc2)ccc1OC(=O)c1ccccc1,i,i,-40,i,i,i
Cc1n[nH]c(=S)n1/N=C/c1cccc(OCc2ccccc2)c1,i,i,i,i,i,i
SMILES,TRHR PAM,LDHA inh,D1 antag,D1 potentiator,D1 agonist,TRHR ag
CCC1CCCCN1C(=O)c1cc(COc2ccc(-n3cncn3)cc2)on1 (stereo not drawn),i,i,-34.1,i,i,i
COc1ccccc1C(=O)Nc1c(C(=O)NC(C)(C)C)oc2ccccc12,i,i,i,33,33,i
Cn1nc(C(=O)N(Cc2ccccc2)C2CCS(=O)(=O)C2)c2ccccc2c1=O (stereo not drawn),nt,i,nt,nt,nt,nt
O=C(CSc1nnc2ccc(-c3ccc4c(c3)OCO4)nn12)NCc1ccccc1Cl,nt,i,nt,nt,nt,nt
CCOC(=O)N1CCN(C(=O)CN(c2ccccc2Cl)S(C)(=O)=O)CC1,nt,i,nt,nt,nt,nt
COc1cc([N+](=O)[O-])c2ncccc2c1,i,i,i,i,i,i
O=C(COc1ccccc1-c1ccccc1)N/N=C/c1cccc2ccccc12,i,i,i,i,i,i
Cc1ccc(SCc2ccc(C(=O)Nc3cccc([N+](=O)[O-])c3)cc2)cc1,i,i,-51,i,i,i
Cc1ccc(-c2nc(CN3CCCC3c3nnc4ccccn34)co2)c(C)c1 (stereo not drawn),nt,i,nt,nt,nt,nt
COC(=O)c1cccc(NC(=O)C2CC(=O)Nc3cc(F)ccc32)c1 (stereo not drawn),nt,i,nt,nt,nt,nt
CCOC(=O)c1ccc(NC(=O)CN(C)S(=O)(=O)c2ccc(Br)s2)cc1,i,i,-38,i,i,i
COc1ccccc1NC(=O)C1(C)Cc2ccccc2C(=O)O1 (stereo not drawn),i,i,i,i,i,i
Cc1ccc(C(C)C)c(OCCNCCc2ccccc2)c1,i,i,i,i,58,i
COc1ccc(OCC(=O)NNC(=O)Nc2cccc(Cl)c2)cc1,34,i,i,i,i,i
Cc1ccc(C)c(NC(=O)CSc2nnc(CCCCCNC(=O)OC(C)(C)C)o2)c1,i,i,i,i,36,i
CCc1ccc(C(C)NC(=S)NCc2ccc(F)cc2)cc1 (stereo not drawn),i,i,i,i,76.3,i
Cc1oc2cc(OCc3ccccc3)ccc2c(=O)c1-c1ccc2c(c1)OCCCO2,nt,i,nt,nt,nt,nt
COc1cccc(CCNC(=O)C2CCC(=O)N(Cc3cccc(OC)c3)C2)c1 (stereo not drawn),i,i,-52,i,i,i
CN(C)CCCNS(=O)(=O)c1ccc(N2CCC(c3ccc(Cl)cc3)=N2)cc1,i,nt,i,i,42,i
CCN(CC)CCN1C(=O)C(=O)/C(=C(/O)c2ccc(OC)cc2)C1c1ccco1 (stereo not drawn),i,i,-34,i,i,i
O=C(NCCCN1CCCC1=O)c1cccc(S(=O)(=O)N2CCN(c3ccccc3)CC2)c1,i,i,-44,i,i,i
O=C(O)c1cccc2c3c([nH]c12)CCCC3,i,i,-30,i,i,i
COc1ccc(CCCc2nnc(SCC(=O)Nc3ccccc3F)o2)cc1C,i,i,i,i,i,i
CCOC(=O)c1cc(-c2ccccc2)n(CCCC(=O)Nc2ccc(C)c(C)c2)c1C,i,i,-47.8,i,i,i
CCOc1ccc(NS(=O)(=O)c2ccc(C(=O)N3CCCC(C)C3)cc2)cc1 (stereo not drawn),i,i,-52,i,59,i
SMILES,TRHR PAM,LDHA inh,D1 antag,D1 potentiator,D1 agonist,TRHR ag
CCOC(=O)c1cc2c(C)n(-c3ccc(C)cc3)c(C)c2ccc1=O,i,i,-58.3,i,i,i
O=C(Cc1ccccc1)Nc1sc2c(c1C(=O)Nc1cccc(Cl)c1)CCCCC2,i,i,i,i,i,i
Cc1cc(C)cc(N(CCC#N)C(=O)COC(=O)c2ccccc2SCC(=O)N2CCCC2)c1,i,i,-34,i,i,i
CCCCN(C)S(=O)(=O)c1cc(-c2nc(-c3cccc(F)c3)no2)sc1C,nt,i,nt,nt,nt,nt
O=C(CCc1ncc(-c2ccccc2Cl)o1)NCC1(N2CCCCC2)CCCCC1,nt,i,nt,nt,nt,nt
CCCSc1nsc(NC(=O)C(c2ccccc2)c2ccccc2)n1,i,i,i,i,i,i
